AmpC detergent = qHTS Inhibitors of AmpC Beta-Lactamase (assay with detergent). Potency, µM (titrated, usually from 114 µM), without a hit: at the top dose activity change, negative = inhibition, hits mostly inhibitors. 370,000 compounds, 0.041% hits. P00811. AmpC hydrolysis of nitrocefin, absorbance 480 nm, 0.01% Triton;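 also: 0% = no-compound wells and -100% = no-enzyme wells; nearly all actives have a fitted effect of over 25% in size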
Target sequence (P00811 whole entry, looked up): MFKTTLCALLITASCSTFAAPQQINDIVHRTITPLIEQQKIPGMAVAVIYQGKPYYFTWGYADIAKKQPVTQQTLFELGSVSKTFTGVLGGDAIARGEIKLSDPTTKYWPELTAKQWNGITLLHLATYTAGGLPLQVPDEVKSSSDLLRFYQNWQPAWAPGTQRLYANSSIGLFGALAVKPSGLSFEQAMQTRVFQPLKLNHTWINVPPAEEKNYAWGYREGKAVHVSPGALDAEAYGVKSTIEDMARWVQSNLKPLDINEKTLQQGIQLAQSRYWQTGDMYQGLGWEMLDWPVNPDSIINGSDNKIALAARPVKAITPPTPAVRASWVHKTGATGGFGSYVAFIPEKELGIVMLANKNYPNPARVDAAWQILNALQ
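AmpC (5.3 nM in the dispensed reagent) in 20 mM phosphate pH 7.0 with 0.01% (detergent screen) or 0.0001% Triton X-100 was preincubated with compounds for 15 min at room temperature. Nitrocefin was then added from an 800 uM solution, and hydrolysis was followed at 480 nm.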
Sm TGR block = qHTS Assay for the Inhibitors of Schistosoma Mansoni Peroxiredoxins; 360,000 compounds, 3% hits; AID 485364, 2010; Potency, µM (titrated, usually from 114 µM), for the others: at the highest dose activity change, negative = inhibition, usual class: inhibitors; purified TGR, DTNB reduction, TNB absorbance 405 nm; also: nearly all actives have a fitted effect of over 60% in size
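Kinetic colorimetric format: TGR-catalysed, NADPH-driven DTNB reduction monitored via TNB absorbance. Enzyme dispensed at 20 nM; compound exposure 15 min at room temperature before reaction start.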
AmpC no deterg = qHTS Inhibitors of AmpC Beta-Lactamase (assay without detergent); P00811; Potency, µM (series often up to 57.1 µM), for inactives: at the highest dose activity change, negative = inhibition, usual class: inhibitors; AID 485341, 2010; 330,000 compounds, 0.52% hits; AmpC nitrocefin hydrolysis, absorbance 480 nm, 0.0001% Triton;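 also: plate controls were no compound for no effect and no enzyme for full effect; nearly all actives have a fitted effect of over 20% in size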
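20 mM phosphate pH 7.0 + 0.01% (detergent screen) or 0.0001% Triton X-100; 5.3 nM AmpC reagent; cpd preinc 15 min RT; nitrocefin (800 uM stock) to start; A480 q20 s × 4 min; Activity was normalised to no-enzyme and no-compound control wells.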
Numbers without * were called inactive; ? = inconclusive; nt = not tested or not shown; [ ] = another dose, or the depositor's remark. A selection: hits, their analogues and other compounds. The true share with any hit is near 3.3%. Calls follow the shape of the dose curve; as a rule, active = well fitted curve in the direction sought with a large enough effect; inconclusive = small, poorly fitted or top-dose-only effect, or another doubt; inactive = no such curve, though single readings can be large; an effect the other way counts as inactive or inconclusive. Unless noted, % is scaled to controls: 0 for no effect and ±100 for the full control effect; potency is read from the fitted curve at half-maximal effect.

SMILES | AmpC detergent | Sm TGR block | AmpC no deterg
Cc1ccsc1/C=C1/NC(=O)N(Cc2ccc(F)cc2)C1=O | 2% | nt | -16%
Oc1c(CN2CCOCC2)ccc2ccccc12 | 8% | 0.56µM* | -31%
COCc1cc(C)nc(NCCO)c1C#N | 2% | 0% | nt
CCCN(CCC)c1nn2c(=O)c(C(=O)NCc3cc(Br)ccc3OC)cnc2s1 | -4% | 1% | nt
Cc1cc(C)cc(N(CC(=O)Nc2c(C)cc(C)cc2C)S(=O)(=O)c2c(C)nn(C)c2C)c1 | -2% | 0% | nt
Cc1nc2c(c(C)c1CCC(=O)Nc1ccc(F)cc1)c(=O)n(C)c(=O)n2C | 14% | 3% | nt
CC(OC(=O)COc1ccccc1)C(=O)NC1CCCC1 (stereo not drawn) | -4% | 22µM* | -23%
O=[N+]([O-])c1ccc(Sc2ccccc2Cl)nc1 | 1% | ? | -25%
CC(C)OCCCNC(=O)CN1C(=O)c2cccnc2Sc2ccccc21 | 19% | -3% | nt
CCc1[nH]nc2c1C(Cc1ccccc1)C(C#N)=C(N)O2 (stereo not drawn) | -3% | ? | -20%
CCOc1ccc(CNC(=O)c2ccc3c(c2)c(C)c(C)n3Cc2ccc(Cl)cc2)cc1 | 3% | 0% | nt
COc1ccc(C)cc1NC(=O)C(=O)NCC(c1cccnc1)N1CCc2ccccc21 (stereo not drawn) | 13% | 1% | nt
CCC(Oc1ccccc1)C(=O)Nc1cc(-c2cccc(C)c2)nn1-c1ccccc1 (stereo not drawn) | 19% | 7% | nt
Oc1ccc2ccccc2c1CN1CCCC1 | -1% | 2.5µM* | -40%
Cc1ccc2oc3c(c(=O)c2c1)C(c1ccc(F)cc1)N(Cc1ccc2c(c1)OCO2)C3=O (stereo not drawn) | 25% | 3% | nt
Cc1cc(C)nc(Nc2ccc(O)cc2)n1 | -1% | -6% | -12%
Cc1ccc(C2C(C#N)=C(N)SC(N)=C2C#N)o1 | -9% | 22µM* | -54%
O=C1CCC/C(=N/NC(=O)c2cc(NS(=O)(=O)c3cccs3)cc(NS(=O)(=O)c3cccs3)c2)C1 | -4% | ? | 11µM*
COc1ccccc1NC(=O)C1=C(C)Nc2nc(SCc3ccccc3)nn2C1c1cccc(O)c1 (stereo not drawn) | -1% | 0% | nt
Cc1cc(C)nc(N/N=C/c2ccc(N3CCOCC3)cc2)n1 | -1% | nt | -20%
NC(=O)c1cc(S(=O)(=O)N2CCN(c3ccc(F)cc3)CC2)cs1 | 3% | 3% | nt
COC(=O)c1ccc(C(c2c(N)n(Cc3ccccc3)c(=O)n(C)c2=O)N2CCOCC2)cc1 (stereo not drawn) | -6% | 22µM* | 52%
Fc1ccc(CSc2nncn2NC/C=C/c2ccccc2)cc1 | 0% | -3% | 7.1µM*
CCCC[C@H](CN(N=O)[C@@H](Cc1ccccc1)CN(C)N=O)N(CCc1ccccc1)N=O | -4% | 0% | 3%
O=C(NC(=C(Cl)Cl)S(=O)(=O)c1ccc(Cl)cc1)c1ccccc1 | -9% | 3.5µM* | -24%
SMILES | AmpC detergent | Sm TGR block | AmpC no deterg
Fc1ccc(N2CCN(c3ncnc4[nH]ncc34)CC2)cc1 | -4% | 0% | nt
Clc1ccc(-c2ccc(CNCCSc3nnnn3-c3ccccc3)o2)cc1 | 33% | 8% | nt
C#CCNc1c2c(nc3ncnn13)CC(C)CC2 (stereo not drawn) | 1% | 22µM* | -21%
Cc1cc(C)c2[nH]c(=O)c(C(c3nnnn3CC3CCCO3)N3CCCC(C)C3)cc2c1 (stereo not drawn) | 0% | 13µM* | 31%
Cc1ccc(N(C)C(=O)Cn2cnc3onc(-c4ccc(F)cc4)c3c2=O)cc1C | -5% | -1% | nt
CC1=CC(C)(C)N(C(=O)Nc2ccccc2)c2ccccc21 | ? | ? | -7%
CCCN(CCC)C(=O)c1nn(C)c2c1CSc1ccc(C)cc1-2 | 22% | 6% | nt
COC(=O)CSc1nnc([C@H](Cc2ccccc2)NC(=O)OC(C)(C)C)o1 | -14% | 0% | 22%
COc1ccc(-c2nc3nc(C)cc(N4CCN(c5cccc(C(F)(F)F)c5)CC4)n3n2)cc1 | 2% | -6% | nt
CC(C)CC(=O)Nc1nnc(S(=O)(=O)N(C)Cc2ccco2)s1 | 0% | 8.9µM* | -31%
Nc1nnc(-c2ccc(Cl)cc2)o1 | -1% | 8% | 0%
CN(C(=O)NC(=O)C1=C(N2CCOCC2)/C(=C/c2ccccc2)CC1)S(C)(=O)=O | -1% | 16µM* | -17%
Cc1ccccc1C(=O)NC(NC(=S)Nc1ccc(S(N)(=O)=O)cc1)C(Cl)(Cl)Cl (stereo not drawn) | -14% | -12% | 20µM*
O=C(NCCCNc1ccc([N+](=O)[O-])cc1)C(F)(F)F | 1% | 6% | 0%
COc1cc(NS(=O)(=O)c2ccc(NC(=O)c3ccc(C(C)=O)cc3)cc2)nc(OC)n1 | 2% | 0% | nt
Cc1nccn1-c1c([N+](=O)[O-])c(=O)n(C)c2ccccc12 | 5% | -16% | -13%
CC(=O)c1ccc(S(=O)(=O)NCc2ccc(C(=O)NCC(c3ccccc3)N(C)C)cc2)cc1 (stereo not drawn) | -2% | 14µM* | 26%
COc1ccc(S(=O)(=O)NCCc2csc3nc(-c4cccc(C)c4)nn23)cc1F | 1% | 1% | nt
COc1ccc(Nc2nc(N)nc(CN3CCOCC3)n2)cc1 | ? | 0% | -27%
COc1ccc(NC(=O)CSc2nc3c(oc4ccccc43)c(=O)n2-c2ccc(C)c(C)c2)cc1 | 4% | -1% | nt
CCc1ccc(C2=CC(c3cccc(Br)c3)n3nnnc3N2)cc1 (stereo not drawn) | 9% | 25µM* | nt
C/C(=C\C(=O)c1c(O)cc(C)oc1=O)N(C)C | -5% | -14% | -14%
CCNc1nc(C)cc(COC)c1C#N | -11% | 25µM* | -12%
O=C(CCc1nc2sc3c(c2c(=O)[nH]1)CCCC3)NCCc1ccccc1 | 3% | 2% | -9%
CCCN(CCC)CC(O)Cn1cc(/C=C/C(=O)c2ccc(OC)cc2)c2ccccc21 (stereo not drawn) | -6% | -20% | nt
Cc1cccc(N2C(=O)NC(=O)/C(=C\C=C\c3ccco3)C2=O)c1 | 1% | ? | -51%
CCC12CN3CC(C)(CN(C1)C3c1ccccc1C)C2=O (stereo not drawn) | 19% | 1% | nt
COc1ccc(N/C=C2\CCc3ccccc3C2=O)cc1 | -2% | 40µM* | -37%

Screening results (PubChem)
